# A selection: hits, their analogues and other compounds. The true share with any hit is near 0.77%.
# NS1 inh: inhibitors of influenza NS1 protein function | Potency, µM (series often up to 46.1 µM), for the others: at the highest dose activity, positive = more growth | hit rate 0.4% among 270,000; calls by dose curve; note: potency is the fitted concentration of half-maximal effect; actives are rising curves; nearly all actives have a fitted effect of over 50% in size
#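 In this qHTS, NS1 from influenza A is expressed in budding yeast, where it slows growth. Cells are switched from glucose to 2% galactose medium (pH 6.0, -URA), treated with compound, and growth recovery is read at OD600.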
# RE007 growth inh: less growth of the S. pombe RE007 Vpr strain; AID 651644; S. pombe RE007 Vpr strain, BacTiter-Glo ATP luminescence, 24 h; Potency, µM (titrated, usually from 92.2 µM), inactives show at the highest dose activity change, negative = less growth, most hits filed as inhibitors; hit rate 0.21% among 360,000; active = well fitted falling curve with a large enough effect; inconclusive = small, poorly fitted or top-dose-only effect; inactive = no such curve, though single readings can be large or run the other way; note: potency is the fitted concentration of half-maximal effect; % is set by controls: 0 for no effect and ±100 for the full control effect; nearly all actives have a fitted effect of over 50% in size
#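 Fission yeast RE007 carrying one integrated HIV-1 vpr copy, seeded at OD 0.01 in PMG+AL medium with 23 nL pinned compound. Grown 24 h at 30 degrees; viability read by BacTiter-Glo luminescence after 5 min.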
# Tb PYK inh: inhibitors of Trypanosoma brucei pyruvate kinase. Q57TT1. AID 624173. Potency, µM (series often up to 76.8 µM), for the others: at the highest dose activity, negative = inhibition, usual class: inhibitors. hit rate 0.12% among 410,000. TbPYK enzyme, Kinase-Glo Plus ATP luminescence, 45 min; note: potency is the fitted concentration of half-maximal effect; % is set by controls: 0 for no effect and ±100 for the full control effect; nearly all actives have a fitted effect of over 50% in size
#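 Quantitative HTS: titrated library compounds versus trypanosomal pyruvate kinase in TEA buffer (pH 7.2) containing KCl, MgCl2, BSA and Tween-20. Reactions were initiated with ADP, 130 uM final. Kinase-Glo Plus luminescence was read after 45 min at RT.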
# LmPK inhibitor: blocks Leishmania mexicana pyruvate kinase activity; Q27686; purified LmPK, Kinase-Glo ATP luminescence, 1 h; hit rate 0.37% among 290,000; Potency, µM (highest dose often 57.5 µM), for inactives: top-dose activity change, negative = inhibition, most hits filed as inhibitors; note: potency is the fitted concentration of half-maximal effect; % is set by controls: 0 for no effect and ±100 for the full control effect
# Target sequence (Q27686 whole entry, looked up): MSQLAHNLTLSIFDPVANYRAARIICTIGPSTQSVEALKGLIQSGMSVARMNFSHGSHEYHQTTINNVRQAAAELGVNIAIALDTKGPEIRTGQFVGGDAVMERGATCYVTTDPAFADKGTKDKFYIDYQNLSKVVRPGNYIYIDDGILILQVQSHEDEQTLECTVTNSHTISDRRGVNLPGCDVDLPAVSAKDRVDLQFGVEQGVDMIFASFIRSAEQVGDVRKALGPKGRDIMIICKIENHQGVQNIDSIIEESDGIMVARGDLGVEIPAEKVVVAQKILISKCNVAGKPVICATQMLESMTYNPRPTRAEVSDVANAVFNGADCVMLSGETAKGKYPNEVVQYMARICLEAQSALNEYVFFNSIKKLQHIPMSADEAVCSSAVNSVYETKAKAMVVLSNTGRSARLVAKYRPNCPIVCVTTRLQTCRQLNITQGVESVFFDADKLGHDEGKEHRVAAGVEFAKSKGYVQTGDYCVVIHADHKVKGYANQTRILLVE
#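 0.1 nM LmPK, 0.5 mM PEP, 0.1 mM ADP; 50 mM imidazole pH 7.2, 7 mM MgCl2, 50 mM KCl; 1 h RT. Kinase-Glo luminescence readout, normalized to no-enzyme (full inhibition) and uninhibited wells.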
# Flu NS1 inh: validation of influenza NS1 protein function inhibitors | shares compounds with NS1 inh | influenza NS1 function cell assay, 15-point titration | activity change, negative = inhibition, % at 32.9 µM | 1,400 tested, under 10 active; calls by dose curve; note: 0% is about no effect
# Flu PR8 replic: influenza virus titer reduction, NS1 project | hit rate 30% among 95 | shares compounds with NS1 inh | MDCK infected influenza A/PR/8/34, virus titer TCID50; stronger effect = lower value | virus titer (log TCID50), log10 TCID50 at 5 µM; call rule not given here
# Starred values were filed as active, the others as inactive; ? = inconclusive; nt = no result given. Unless noted, calls come from the whole dose curve; as a rule, active = well fitted curve in the direction sought with a large enough effect; inconclusive = small, poorly fitted or top-dose-only effect, or another doubt; inactive = no such curve, though single readings can be large; an effect the other way counts as inactive or inconclusive.
SMILES,NS1 inh,RE007 growth inh,Tb PYK inh,LmPK inhibitor,Flu NS1 inh,others
COc1ccc(-n2c(SCC(=O)N3CCCCC3)nc(O)cc2=O)cc1,11µM*,-14%,1%,2%,?,Flu PR8 replic=8.5
CCOC(=O)CSc1ccc(-c2nc3ccccc3[nH]2)cn1,-102%,-23%,-3%,?,nt,
O=C(CSc1nnnn1-c1ccccc1)CC(=O)Nc1ccc(Cl)cc1,2.5µM*,2%,-15%,1%,10,
CC(C)Sc1nnc([C@@H](N)Cc2ccccc2)o1,?,13%,-2%,6%,-3,
Cc1cc2ccc(OC(=O)c3ccc(N=C(N)N)cc3)cc2oc1=O,13%,nt,nt,nt,nt,
CCC(C)[C@H](NC(=O)NCc1cccc(OC)c1)C(=O)OC (stereo partly specified),2.2µM*,17%,-8%,2%,-9,
CCOC(=O)N1CCN(S(=O)(=O)c2ccc(C(=O)NNc3nc4c(C)cc(C)cc4s3)cc2)CC1,4µM*,6%,-12%,-1%,?,
CSc1nc(O)c(C(c2ccc(F)cc2)c2c(O)nc(SC)[nH]c2=O)c(=O)[nH]1,nt,10%,-5%,nt,nt,
Cc1ccc(-n2cc(-c3ccc([N+](=O)[O-])cc3)[nH]c2=S)c(C)c1,6.3µM*,0%,-35%,1%,-32,
Cn1c(=NC(=O)c2ccc(S(=O)(=O)N3CCCc4ccccc43)cc2)sc2cc(S(C)(=O)=O)ccc21,12%,3%,6%,1%,nt,
COc1ccccc1/C=C(\NC(=O)c1ccc(OC)c(OC)c1)C(=O)Nc1ccc([N+](=O)[O-])cc1,13µM*,-6%,2%,2%,13,
COc1ccc2[nH]c(=O)c(CN(Cc3ccco3)Cc3nnnn3Cc3ccccc3)cc2c1,13µM*,-9%,-9%,-3%,12,
COCCCNc1ncnc2c1cnn2-c1ccc(F)cc1,nt,nt,6%,nt,nt,
Cc1ccccc1Nc1nnc(C)c(=O)n1N,1.8µM*,-11%,5%,1%,2,
CC1Cc2ccccc2N1C(=O)CSc1nnc(-c2ccccc2)c(-c2ccccc2)n1 (stereo unspecified),?,7%,-3%,4%,-1,
Cc1cc(NC(=O)c2cc(C)on2)no1,-8%,-7%,-2%,1%,nt,
COc1cccc(CNC(=O)c2ccc(S(=O)(=O)N3CCOCC3)cc2)c1,nt,9%,1%,nt,nt,
O=C(NC(=S)Nc1ccc(N2CCCC2)cc1)c1ccccc1[N+](=O)[O-],?,10%,-13%,2%,2,
Cc1[nH]n(C(N)=S)c(=O)c1C(c1ccccc1)C(C#N)C#N (stereo unspecified),-41%,-6%,-14%,0%,nt,
COc1ccccc1-n1cc(-c2ccc(Br)cc2)[nH]c1=S,4.5µM*,2%,-20%,6%,-10,
Cc1cc2cc(CNC(=O)Nc3cccc(Cl)c3)ccc2n1C,?,13%,1%,-7%,16,
COCCN1CCn2c(nc3cc(NC(=O)Cn4nc(C)c5ccccc5c4=O)ccc32)C1,?,10%,-5%,1%,7,
Cc1cc(C)c(S(C)(=O)=O)c(Oc2ccccc2C)n1,1µM*,3%,0%,1%,-5,
CCC(=O)N1CC2(CC(c3cccc(NC(=O)CC(c4ccccc4)c4ccccc4)c3)=NO2)C[C@H]1C(N)=O (stereo partly specified),-5%,-3%,-8%,3%,nt,
O=C(c1ccncc1)N1CCc2ccccc2C1,1%,14%,0%,0%,nt,
CCOC(=O)c1c(C)[nH]c(C(=O)C(C)OC(=O)c2cccc(OCc3c(C)noc3C)c2)c1C (stereo unspecified),13µM*,-2%,-17%,6%,-8,
Cc1cccc(-n2c(=O)c3c(c4cc(C)ccc4n3C)n(CC(=O)NCC3CCCO3)c2=O)c1 (stereo unspecified),nt,nt,-4%,nt,nt,
Cc1cc(NC(=O)c2ccoc2C)ccc1Br,nt,?,-12%,nt,nt,
CCC(C)(Oc1ccc(C2(c3ccc(OC(C)(CC)C(=O)O)cc3)CCCCC2)cc1)C(=O)O (stereo unspecified),nt,nt,-5%,nt,nt,
CCCCCn1c(=O)c(Cc2ccccc2)c(O)c2ccccc21,2%,-3%,0%,4%,nt,

# Screening results: PubChem, National Center for Advancing Translational Sciences (NCATS)
